# KLK7 zymogen act: activates the human kallikrein-7 zymogen | activation, % at 7 µM | purified proKLK7, EDANS-DABCYL substrate fluorescence; 100% is mature enzyme control, 0% vehicle | P49862 | AID 652039 | 370,000 tested, 0.9% active;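 active = activation above the mean of all tested compounds plus 3 SD, computed per campaign excluding outliers beyond control limits, cut at about 13% in these data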
# HGIII-sPLA2 inh: Inhibits HGIII-sPLA2 liposome hydrolysis, primary screen. Q9NZ20. QFRET BODIPY PC-A2 liposome hydrolysis, fluorescence. inhibition, % at 12.2 µM. 370,000 tested, 0.56% active;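 active = inhibition above mean plus 3 SD of compounds lying within the high and low control bounds, cut at about 19% in these data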;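 also: 0% = median of test compound wells and 100% = no enzyme DMSO wells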
# PLCg1 inh: inhibitors of human phospholipase C gamma1; inhibition, % at 12.2 µM; P19174; 370,000 tested, 0.84% active; purified PLC-gamma1, fluorogenic substrate, fluorescence; in the data active = inhibition above about 9.5%
# PLC-beta3 inh: inhibitors of human phospholipase C beta3; Q01970; Purified PLC-beta3, fluorogenic substrate, fluorescence; inhibition, % at 12.2 µM; 370,000 tested, 0.18% active; AID 720704; in the data active = inhibition above about 11%;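 also: 0% = median of compound wells on plate and 100% = full blocker control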
# ADAM17 inh: inhibits human ADAM17 | P78536 | recombinant ADAM17, EDANS/DABCYL FRET peptide cleavage | inhibition, % at 6.95 µM | 370,000 tested, 0.83% active | AID 720648;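 active = inhibition above the mean of compounds lying between control limits plus 3 SD, set per campaign, cut at about 8.5% in these data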;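 also: 0% = DMSO-only wells as the low control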
# ADAM10 inh: inhibits human ADAM10; O14672; recombinant ADAM10, EDANS/DABCYL FRET peptide cleavage, 3 h; inhibition, % at 7 µM; 370,000 tested, 0.62% active; AID 720582;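 active = inhibition above a per-campaign cutoff equal to the mean of compounds falling between control-based bounds plus 3 SD, cut at about 20% in these data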;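 also: 0% = DMSO wells while the 100% control is not disclosed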
# ADAM10 ctr: ADAM10 inhibition, counter-screen for ADAM17 exosite hits. shares compounds with ADAM17 inh. recombinant ADAM10, EDANS/DABCYL FRET peptide cleavage, 3 h. inhibition, % at 6.95 µM. 2,900 tested, 47% active. AID 743256;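 active = mean inhibition over the triplicate runs exceeds the activity threshold set in the earlier primary screen, cut at about 20% in these data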;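 also: 0% = DMSO wells and 100% = marimastat wells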
# ADAM17 confirm: confirmation of inhibitors of human ADAM17; shares compounds with ADAM17 inh; recombinant ADAM17, EDANS/DABCYL QFRET peptide cleavage; inhibition, % at 6.95 µM; 2,900 tested, 65% active;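 active = mean inhibition across replicates above the hit cutoff set in the primary screen, cut at about 8.5% in these data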;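 also: 0% = DMSO wells and 100% = marimastat wells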
# The depositor's hits bear a star; . = not tested or not shown. Compounds with a hit are over-represented: about 3.4% of the library has one in this group of screens.
SMILES,KLK7 zymogen act,HGIII-sPLA2 inh,PLCg1 inh,PLC-beta3 inh,ADAM17 inh,ADAM10 inh,ADAM10 ctr,ADAM17 confirm
O=C(NNC(=S)NCc1ccccc1)c1cccc([N+](=O)[O-])c1,-0.1,7.8,5.3,1.0,13.1*,16.4,12.1,8.2
CCOc1ccccc1NS(=O)(=O)c1ccc(-c2cnc(C3CC3)o2)cc1,0.1,-20.3,1.2,-4.7,9.9*,7.1,-0.2,5.2
COc1ccc(-c2cc3ccc(OCC(N)=O)cc3oc2=O)cc1OC,0.8,4.1,-327.7,-477.9,-8.5,-27.6,.,.
Cn1cc(CC(=O)Nc2ccc(Nc3cccnc3)cc2)c2ccccc21,0.5,-38.7,0.4,-1.6,-3.9,-3.0,.,.
Cc1cc(=O)n(Cc2ccc(OC(C)C)cc2)c(=S)[nH]1,0.4,4.4,5.6,-2.5,10.5*,6.7,14.4,9.9*
Cc1ccc(C2C3=C(CC(C)(C)CC3=O)N=C3c4ccccc4C(=O)C32)cc1 (configuration not stated),0.8,15.7,6.8,-3.6,8.7*,3.1,-16.3,3.3
Cc1ccccc1C(=O)NCC(=O)OC1CCCCC1=O (configuration not stated),0.2,4.7,1.6,-2.5,-2.0,-12.0,.,.
COc1ccc(-c2c(-c3ccc(OCC(=O)NN)cc3O)n[nH]c2C(F)(F)F)cc1,-0.2,-21.8,-0.2,1.7,12.1*,18.8,10.0,8.2
O=C(CN1C(=O)CCSc2ccccc21)Nc1cccc(Cl)c1F,0.3,2.3,-0.3,-0.4,-0.6,-6.0,.,.
S=C(NCc1ccccc1)NCc1cccc(CNC(=S)NCc2ccccc2)c1,-0.2,-29.9,4.6,2.0,9.3*,13.3,21.7*,14.1*
O=C(NCCn1cc(SCc2ccccc2)c2ccccc21)c1ccccc1F,-0.3,-10.1,1.9,0.3,10.4*,15.8,11.7,9.2*
CCCOC(=O)c1ccc(Oc2c(-c3ccc(OCC)cc3O)n[nH]c2C)cc1,-0.4,-33.4,1.6,1.2,9.8*,19.0,24.4*,14.8*
CCn1c2ccccc2c2cc(NC(=O)c3cc4c(C)nn(-c5ccccc5)c4s3)ccc21,-6.5,3.4,-43.1,-52.0,-2.5,-13.4,.,.
CCOC(=O)C1(C)CCCCCN1C(=O)c1ccc(OC)c(C(F)(F)F)c1 (configuration not stated),0.3,-3.4,7.4,1.7,8.7*,6.5,-2.8,-2.2
Cc1cc(S(=O)(=O)NCc2ccccc2)ccc1OCC(=O)Nc1cccc([N+](=O)[O-])c1,0.2,-43.2,2.6,1.9,8.7*,18.3,34.7*,22.4*
CC(C)[C@H](NC(=O)c1ccc(Cl)cc1Cl)C(=O)N1CCC[C@H]1C(=O)NCc1ccccc1,0.1,9.9,0.1,0.4,-6.3,1.0,.,.
Clc1ccccc1C(c1nnnn1Cc1ccco1)N1CCN(Cc2ccco2)CC1 (configuration not stated),0.4,-9.4,1.2,-4.9,9.2*,12.7,-14.8,-0.6
CCCCCn1nnnc1C1c2ccccc2OCC(=O)N1Cc1ccco1 (configuration not stated),0.2,6.8,0.7,2.7,1.4,-0.5,.,.
COc1ccc(CNC(=O)COc2cc3c(c4oc(=O)cc(C)c24)CCC(C)(C)O3)cc1OC,-0.1,-0.2,-49.1,-69.2,-42.1,-141.3,.,.
Cc1ccc(NC(=O)C(OC(=O)c2ccccc2Cl)c2ccccc2)cc1Cl (configuration not stated),-0.4,-30.8,4.2,5.2,9.3*,14.5,31.5*,21.1*
O=C(COC(=O)c1ccccc1Cc1ccccc1)Nc1ccc(SC(F)F)cc1,0.6,-32.5,-4.3,-6.9,9.6*,10.7,20.3*,13.6*
Cc1ccc(C)c(NC(=O)CN(C)C(=O)c2ccc(COc3ccccc3)cc2)c1,0.2,-18.6,7.6,6.8,11.2*,6.7,6.5,5.9
COc1cc2c(cc1NC(=O)COC(=O)[C@@H](NS(=O)(=O)c1ccccc1)C(C)C)oc1ccccc12,-14.0,-38.7,-4.1,-2.3,10.5*,19.4,-5.0,4.8
Cc1csc(-c2cnn(-c3ccccc3)c2NC(=O)c2ccc(C(F)(F)F)cc2)n1,-0.2,-16.3,2.3,0.7,9.3*,12.6,17.8,11.2*
CC(C)CNS(=O)(=O)CC1NCc2ccccc21 (configuration not stated),0.5,-0.2,-5.9,-5.5,-2.1,-1.2,.,.
SMILES,KLK7 zymogen act,HGIII-sPLA2 inh,PLCg1 inh,PLC-beta3 inh,ADAM17 inh,ADAM10 inh,ADAM10 ctr,ADAM17 confirm
CCCC[C@H]1C2CC(OC(=O)Nc3ccc(C)cc3)C(C2)[C@H]2CCCCN21 (some centres not stated),0.2,10.0,7.1,0.2,0.4,-0.8,.,.
O=C(NCc1cccs1)C1CCCN(S(=O)(=O)c2cccc3ccccc23)C1 (configuration not stated),0.0,-11.2,4.3,3.2,6.0,16.0,.,.
CCOC(=O)[C@]12CCCC=C1N(CCc1ccc(OC)c(OC)c1)C(=O)[C@H](CC(=O)NCc1ccccc1)C2,0.4,-7.4,3.2,2.3,-1.1,2.3,.,.
Cn1cc(-c2ccccc2C(N)=O)c(=O)c2ccccc21,2.1,7.4,-16.9,-25.1,-22.4,-48.6,.,.
CC(C)(C)OC(=O)[C@H](Cc1ccccc1)NCC(=O)OCc1ccc(C(=O)NCc2ccccc2)cc1,-0.3,-23.6,3.9,0.9,8.7*,12.9,10.5,8.1
O=C(O)c1[nH]c2ccccc2c1C(c1ccccc1)c1c(C(=O)O)[nH]c2ccccc12,-0.1,-126.8,4.2,-5.6,-1.2,-5.1,.,.
COc1ccc(OC)c(Nc2ccc(Nc3cc(OC)ccc3OC)nn2)c1,0.6,-0.5,9.1,5.5,17.6*,13.7,10.3,8.6
COC(=O)Cn1nc(-c2cccc(OC)c2)c2ccccc21,.,-4.1,3.6,-1.1,-0.5,0.6,.,.
CC(C)N1CCCCC(NC(=O)COCc2ccccc2)C1=O (configuration not stated),-0.6,8.0,-1.3,-2.8,-8.2,-5.7,.,.
Nc1nc(-c2ccccc2)cs1,-0.3,4.1,2.0,3.4,-5.2,2.0,.,.

# Bioassay records as filed in PubChem BioAssay.
